# From PubChem BioAssay (NCATS)
# Values joined by “and” are separate entries in the source; they are usually repeats but may differ in a detail not shown here. Equal values may be shown once. Inconclusive results are not listed. Entries that show only a call come without a potency. The source holds several records for some structures; these can differ, active in one and inactive in another. A number with no mark means an inactive call. Active and inactive are the calls of the source. Calls follow the shape of the dose curve; as a rule, active = well fitted inhibition curve with a large enough effect; inconclusive = small, poorly fitted or top-dose-only effect; inactive = flat fitted curve, though single readings scatter.
# What was measured:
# P93_24 = experiment: qHTS profiling for inhibitors of Plasmodium falciparum proliferation (AID 504749); details: P. falciparum in erythrocytes, SYBR Green DNA, 72 h; series mostly up to 28.7 µM
# Procedure, shortened: (§1)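 Quantitative HTS: compounds pinned into medium, infected erythrocytes added (0.3% parasitemia, 2.5% hematocrit), 72 h culture at 37 C under 5% CO2. Saponin/Triton lysis with SYBR Green I, overnight RT, then fluorescence read.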
# P94_40 = experiment: as above; details: P. falciparum in erythrocytes, SYBR Green DNA, 72 h; series mostly up to 28.7 µM
# Procedure, shortened: as §1
# PAD = experiment: as above; details: P. falciparum in erythrocytes, SYBR Green DNA, 72 h; series mostly up to 28.7 µM
# Procedure, shortened: as §1
# PC15 = experiment: as above; details: P. falciparum in erythrocytes, SYBR Green DNA, 72 h; series mostly up to 28.7 µM
# Procedure, shortened: as §1
# PC26 = experiment: as above; details: P. falciparum in erythrocytes, SYBR Green DNA, 72 h; series mostly up to 28.7 µM
# Procedure, shortened: as §1
# PC49 = experiment: as above; details: P. falciparum in erythrocytes, SYBR Green DNA, 72 h; series mostly up to 28.7 µM
# Procedure, shortened: as §1
# SC27B = experiment: as above; details: P. falciparum in erythrocytes, SYBR Green DNA, 72 h; series mostly up to 28.7 µM
# Procedure, shortened: as §1
# TAB109 = experiment: as above; details: P. falciparum in erythrocytes, SYBR Green DNA, 72 h; series mostly up to 28.7 µM
# Procedure, shortened: as §1
# TAB113 = experiment: as above; details: P. falciparum in erythrocytes, SYBR Green DNA, 72 h; series mostly up to 28.7 µM
# Procedure, shortened: as §1
# TAB165 = experiment: as above; details: P. falciparum in erythrocytes, SYBR Green DNA, 72 h; series mostly up to 28.7 µM
# Procedure, shortened: as §1
# W2 = experiment: as above; details: P. falciparum in erythrocytes, SYBR Green DNA, 72 h; series mostly up to 28.7 µM
# Procedure, shortened: as §1
# CRL-7250 = normal cell line; experiment: Cytotoxic Profiling of Annotated Libraries Using Quantitative High-Throughput Screening (AID 1296008); details: Five cell lines viability, CellTiter-Glo ATP luminescence, 48-72 h; max response: hits give low values; also: potency is read from the fitted curve at half-maximal effect
# Procedure, shortened: (§2)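 Compounds were pin-transferred onto cells and incubated 48 or 72 hr at 37 degree Celsius, 95% humidity. CellTiter-Glo was added, plates sat 10 min at room temperature, then ATP-coupled luminescence was imaged as the viability read-out.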
# HEK293 = experiment: as above; details: Five cell lines viability, CellTiter-Glo ATP luminescence, 48-72 h; max response: hits give low values
# Procedure, shortened: as §2
# HaCat [1] = experiment: as above; details: Five cell lines viability, CellTiter-Glo ATP luminescence, 48-72 h; max response: hits give low values
# Procedure, shortened: as §2
# KB-3-1 = experiment: as above; details: Five cell lines viability, CellTiter-Glo ATP luminescence, 48-72 h; max response: hits give low values
# Procedure, shortened: as §2
# NIH3T3 = experiment: as above; details: Five cell lines viability, CellTiter-Glo ATP luminescence, 48-72 h; max response: hits give low values
# Procedure, shortened: as §2
# HACAT [2] = experiment: qHTS assay to identify novel small-molecules to repurpose for Merkel cell carcinoma treatment (AID 1296009); details: MCC and control cell lines, CellTiter-Glo viability, 72 h; at 44.8 µM (top of the series) unless noted; also: potency is read from the fitted curve at half-maximal effect
# Procedure, shortened: (§3)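 Viability readout: ATP luminescence (CellTiter-Glo) after 72 hr drug exposure at 37 degree celsius. Dose-response format was 8 points for NPC and 11 points for MIPE; data normalized to in-plate controls.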
# HEK293T = experiment: as above; details: MCC and control cell lines, CellTiter-Glo viability, 72 h; at 44.8 µM (top of the series)
# Procedure, shortened: as §3
# MCC-13 = experiment: as above; details: MCC and control cell lines, CellTiter-Glo viability, 72 h; series mostly up to 46 µM
# Procedure, shortened: as §3
# MCC-26 = experiment: as above; details: MCC and control cell lines, CellTiter-Glo viability, 72 h; series mostly up to 46 µM
# Procedure, shortened: as §3
# Also: nearly all actives have a fitted effect of over 60% in size.
compound,measurement,setting,value
CC(=O)CCCCn1c(=O)c2c(ncn2C)n(C)c1=O,outcome,P93_24,inactive
same,Potency,P94_40,inactive
same,outcome,PAD,inactive
same,outcome,PC15,inactive
same,Potency,PC26,inactive
same,outcome,PC49,inactive
same,Potency,SC27B,inactive
same,outcome,TAB109,inactive
same,Potency,TAB113,inactive
same,Potency,TAB165,inactive
same,Potency,W2,inactive
same,max response,CRL-7250,-2.71% and -0.425%
same,max response,HEK293,-3.31%
same,outcome,HEK293,inactive
same,max response,HaCat [1],-9.06%
same,outcome,HaCat [1],inactive
same,max response,KB-3-1,-13.9%
same,outcome,KB-3-1,inactive
same,max response,NIH3T3,4.69% and 0.479%
same,outcome,HACAT [2],inactive
same,outcome,HEK293T,inactive
same,Potency,MCC-13,inactive
same,Potency,MCC-26,inactive
CCN(CC)CCNC(=O)c1ccc(N)cc1,outcome,P93_24,inactive
same,Potency,P94_40,inactive
same,outcome,PAD,inactive
same,outcome,PC15,inactive
same,Potency,PC26,inactive
same,outcome,PC49,inactive
same,Potency,SC27B,inactive
same,outcome,TAB109,inactive
same,Potency,TAB113,inactive
same,Potency,TAB165,inactive
same,Potency,W2,inactive
same,outcome,CRL-7250,inactive
same,outcome,HEK293,inactive
same,max response,HaCat [1],0.0096%
same,outcome,HaCat [1],inactive; activator
same,max response,KB-3-1,-16.7%
same,outcome,KB-3-1,inactive
same,outcome,NIH3T3,inactive
same,outcome,HACAT [2],inactive; activator
same,outcome,HEK293T,inactive
same,Potency,MCC-13,inactive
same,Potency,MCC-26,inactive
CCCNC(=O)NS(=O)(=O)c1ccc(Cl)cc1,outcome,P93_24,inactive
same,Potency,P94_40,inactive
same,outcome,PAD,inactive
same,outcome,PC15,inactive
same,Potency,PC26,inactive
same,outcome,PC49,inactive
same,Potency,SC27B,inactive
same,outcome,TAB109,inactive
same,Potency,TAB113,inactive
same,Potency,TAB165,inactive
same,Potency,W2,inactive
same,max response,CRL-7250,-0.307%
same,outcome,CRL-7250,inactive
same,max response,HEK293,-0.916%
same,outcome,HEK293,inactive
same,max response,HaCat [1],-1.01%
same,outcome,HaCat [1],inactive
same,max response,KB-3-1,-1.87% and 8.57%
same,outcome,NIH3T3,inactive
same,outcome,HACAT [2],inactive
same,outcome,HEK293T,inactive
same,Potency,MCC-13,inactive
same,Potency,MCC-26,inactive
COc1ccccc1N1CCN(CCCNc2cc(=O)n(C)c(=O)n2C)CC1,outcome,P93_24,inactive
same,Potency,P94_40,inactive
same,outcome,PAD,inactive
same,outcome,PC15,inactive
same,Potency,PC26,inactive
same,outcome,PC49,inactive
same,Potency,SC27B,inactive
same,outcome,TAB109,inactive
same,Potency,TAB113,inactive
same,Potency,TAB165,inactive
same,Potency,W2,inactive
same,max response,CRL-7250,-0.41%
same,outcome,CRL-7250,inactive
same,outcome,HEK293,inactive
same,outcome,HaCat [1],inactive
same,max response,KB-3-1,10% and -5.34% and -7.87%
same,outcome,NIH3T3,inactive
same,outcome,HACAT [2],inactive
same,outcome,HEK293T,inactive
same,Potency,MCC-13,inactive
same,Potency,MCC-26,inactive
CC[C@]1(O)C[C@@H]2CN(CCc3c([nH]c4ccccc34)[C@@](C(=O)OC)(c3cc4c(cc3OC)N(C)[C@H]3[C@@](O)(C(=O)OC)[C@H](OC(C)=O)[C@]5(CC)C=CCN6CC[C@]43[C@@H]65)C2)C1,Potency,CRL-7250,266 nM (active)
same,Potency,HEK293,66.8 nM (active) and 84.1 nM (active) and 46.1 nM (active)
same,max response,HaCat [1],0.756%
same,outcome,HaCat [1],inactive
same,Potency,KB-3-1,2.91 µM (active) and 18.4 nM (active)
same,outcome,HACAT [2],inactive
same,Potency,MCC-13,119 nM (active) and 1.19 µM (active)
CCOc1ccc(Nc2nc(-c3c(C)nc4ccccn34)cs2)cc1,Potency,CRL-7250,146 nM (active)
same,Potency,HEK293,46.1 nM (active)
same,max response,HaCat [1],3.42%
same,outcome,HaCat [1],inactive
same,Potency,KB-3-1,33.2 nM (active) and 32.6 nM (active)
same,Potency,NIH3T3,5.3 nM (active) and 73.1 nM (active)
same,outcome,HACAT [2],inactive
same,Potency,MCC-13,37.2 nM (active)
same,Potency,MCC-26,52.6 nM (active)
CS(=O)c1ccc(-c2nc(-c3ccc(F)cc3)c(-c3ccncc3)[nH]2)cc1 (stereo not drawn),Potency,CRL-7250,19100 nM (active)
same,outcome,CRL-7250,inactive
same,Potency,HEK293,8550 nM (active)
same,outcome,HEK293,inactive
same,max response,HaCat [1],2.48%
same,outcome,KB-3-1,inactive
same,max response,NIH3T3,3.16% and 3.83%
same,outcome,HEK293T,inactive
same,Potency,MCC-13,inactive
same,Potency,MCC-26,inactive
CCN1CCC[C@H]1CNC(=O)c1cc(S(N)(=O)=O)ccc1OC,outcome,P93_24,inactive
same,Potency,P94_40,inactive
same,outcome,PAD,inactive
same,outcome,PC15,inactive
same,Potency,PC26,inactive
same,outcome,PC49,inactive
same,Potency,SC27B,inactive
same,outcome,TAB109,inactive
same,Potency,TAB113,inactive
same,Potency,TAB165,inactive
same,Potency,W2,inactive
same,max response,CRL-7250,-0.0938% and -2.14%
same,outcome,HEK293,inactive
same,max response,HaCat [1],-3.98%
same,outcome,HaCat [1],inactive
same,max response,KB-3-1,-2.45%
same,outcome,KB-3-1,inactive
same,max response,NIH3T3,0.0033% and 0.419%
same,outcome,HACAT [2],inactive
same,outcome,HEK293T,inactive
same,Potency,MCC-13,inactive
same,Potency,MCC-26,inactive
O=C(O)CCc1nc(-c2ccccc2)c(-c2ccccc2)o1,max response,CRL-7250,-11.7% and 0.986%
same,max response,HEK293,-15.1% and -1.16%
same,max response,HaCat [1],-18.5%
same,outcome,HaCat [1],inactive
same,max response,KB-3-1,-6.48%
same,outcome,KB-3-1,inactive
same,max response,NIH3T3,3.82%
same,outcome,NIH3T3,inactive
same,outcome,HACAT [2],inactive
same,Potency,MCC-13,inactive
same,Potency,MCC-26,inactive
Cc1ccc(Nc2cc(-c3cccc(N4C(=O)c5ccccc5C4=O)c3)ncn2)cc1NS(C)(=O)=O,outcome,CRL-7250,inactive
same,max response,HEK293,-21.5%
same,outcome,HaCat [1],inactive
same,max response,KB-3-1,6.32%
same,outcome,KB-3-1,inactive
same,max response,NIH3T3,-7.13%
same,outcome,NIH3T3,inactive
same,outcome,HACAT [2],inactive
same,Potency,MCC-13,inactive
same,Potency,MCC-26,inactive
